MOR-DOR ag – OPRM1-OPRD1 heterodimerization agonism; cells, luminescence; hit rate 0.3% among 340,000; P35372+P41143; activation, % at 9.3 µM; in the data active means activation above about 18%
OPRM1-OPRD1 inv – inverse agonists of human mu-delta opioid receptor heterodimerization | AID 504357 | cell-based MOR-DOR heterodimer luminescence, inverse agonism | P35372+P41143 | inhibition, % at 9.3 µM | hit rate 0.21% among 340,000; in the data active means inhibition above about 22%, passing the limit was not always enough
HTR5A inv ag – inverse agonist of human HTR5A in OPRM1-OPRD1 counter-screen; P47898; HTR5A cell line, luminescence, inverse agonism; inhibition, % at 9.3 µM; hit rate 0.083% among 340,000; in the data active means inhibition mostly above about 23%, no sharp cut-off; inactive means mostly below about 18%
Target sequence (P47898 whole entry, looked up): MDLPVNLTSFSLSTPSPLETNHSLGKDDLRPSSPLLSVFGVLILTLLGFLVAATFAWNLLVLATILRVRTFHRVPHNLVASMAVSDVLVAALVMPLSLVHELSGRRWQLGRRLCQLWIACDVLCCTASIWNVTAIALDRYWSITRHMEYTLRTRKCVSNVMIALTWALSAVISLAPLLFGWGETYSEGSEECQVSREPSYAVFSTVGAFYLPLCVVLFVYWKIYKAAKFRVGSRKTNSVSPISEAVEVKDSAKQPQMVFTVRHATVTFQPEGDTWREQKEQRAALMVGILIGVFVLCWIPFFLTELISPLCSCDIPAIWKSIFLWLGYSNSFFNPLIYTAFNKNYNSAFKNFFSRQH
HTR5A ag ctr – counter-screen for OPRM1-OPRD1 agonists: human HTR5A agonism; HTR5A agonist assay, luminescence, cell-based; P47898; hit rate 0.61% among 340,000; activation, % at 9.3 µM; in the data active means activation mostly above about 9.5%, no sharp cut-off; inactive means mostly below about 7.6%
Hits are given with their value; . = inactive. Hits are enriched below; roughly 1.1% of the tested compounds scored in any of these assays.

SMILES | MOR-DOR ag | OPRM1-OPRD1 inv | HTR5A inv ag | HTR5A ag ctr
Cc1ccc(SCc2[nH]nc3c2C2(C(=O)Nc4ccc(F)cc42)C(C#N)=C(N)O3)cc1 (configuration not stated) | . | . | . | .
CCOC(=O)c1c(NC(=O)CCl)sc(CN(C)C)c1-c1ccccc1 | . | . | . | .
O=C(NCC1CCN(Cc2ccccc2F)CC1)Nc1cccc(Br)c1 | . | . | . | 13.8
CC1CCc2sc(C(=O)NCCCn3ccnc3)cc2C1 (configuration not stated) | . | . | . | .
CCc1nnc(SCC(=O)NC2CCCC2)nc1CC | . | . | . | 9.8
Cc1ccc(S(=O)(=O)NCCC(=O)NCC(c2ccc(F)cc2)N2CCOCC2)cc1 (configuration not stated) | . | . | . | .
CCn1c(SCC(=O)Nc2sccc2C(N)=O)nnc1C1CC1 | . | . | . | 12.8
COc1ccc(-c2csc(NC(C)=O)n2)cc1OC | . | . | . | .
COc1ccccc1-c1cn[nH]c1-c1ccc(OCc2ccccc2)cc1O | . | . | . | 12
O=C(O)c1ccc(N/N=C/c2ccc(-c3ccccc3)cc2)cc1 | . | . | . | 13.4
CNC[C@@H](Cc1ccccc1)NC[C@@H](CC1CCCCC1)NCCCc1ccccc1 | 23.0 | . | . | 19.8
CC1CCCN(CCCNC(=O)c2cc3c(s2)-c2ccccc2OC3)C1 (configuration not stated) | . | . | . | 11.4
COc1ccc(N(C(=O)CCl)C(C(=O)NCCc2ccccc2)c2cccs2)cc1Cl (configuration not stated) | 65.5 | . | . | 54.1
COC(=O)c1c(-n2cnnn2)sc(C)c1C | . | . | . | 12.0
CC(=O)N1c2c(cc(Br)cc2S(=O)(=O)N2CCN(c3ccccn3)CC2)CC1C (configuration not stated) | . | . | . | .
C/C(=N/Nc1ccc([N+](=O)[O-])cc1)c1c[nH]c2ccccc12 | . | . | 29.9 | .
CC(OC(=O)CNS(=O)(=O)c1ccc(C#N)cc1)C(=O)Nc1ccc(Cl)cn1 (configuration not stated) | . | . | . | 10.6
O=C1C(SCCO)=C(SCCO)C(=O)c2ccccc21 | . | . | 40.8 | .
Cc1ccc(S(=O)(=O)Nc2cccc(C(=O)NCC(c3ccco3)N(C)C)c2)cc1F (configuration not stated) | . | . | . | .
Cc1ccc([N+](=O)[O-])cc1N(CC(=O)NCC1CCCO1)S(C)(=O)=O (configuration not stated) | . | . | . | .
COCCn1c(N)c(C(=O)NCC2CCCO2)c2nc3ccccc3nc21 (configuration not stated) | . | . | . | .
Nc1ccc2c(c1Cl)C(=O)c1ccc(N)c(Cl)c1C2=O | . | . | . | .
COc1ccc(-c2cc(-c3ccccc3)c(C#N)c(SCC(=O)O)n2)cc1 | . | . | . | .
CS(=O)(=O)c1ncc(Cl)c(C(=O)Nc2ccc(OC(F)F)cc2)n1 | . | 34.5 | . | .
CCOc1ccc(NC(=O)CCc2nnc3ccc(N4CCC(C)CC4)nn23)cc1 | . | . | . | .
SMILES | MOR-DOR ag | OPRM1-OPRD1 inv | HTR5A inv ag | HTR5A ag ctr
CC1NC2(C(=O)N(Cc3ccccc3)c3ccccc32)C2C(=O)N(c3ccccc3)C(=O)C12 (configuration not stated) | . | . | . | .
COc1ccc(C(=O)NC2CCCCCC2)cc1S(=O)(=O)N1CCCC1 | . | . | . | .
CS(=O)(=O)c1ccc(C(=O)OCc2nnc(-c3ccc(Cl)cc3)o2)cc1[N+](=O)[O-] | . | . | . | 10.4
COc1ccc2c(c1)Sc1ccccc1N2CCN(C)C | 19.0 | . | . | .
CNC(=O)C(=O)NCC1OCCCN1S(=O)(=O)c1cccs1 (configuration not stated) | . | . | . | .
Clc1ccc(-c2nc(N3CCOCC3)nc3ccccc23)cc1 | . | . | . | .
CSCCC(NS(=O)(=O)c1ccc(C)cc1)C(=O)N1CCN(C(C)=O)CC1 (configuration not stated) | . | . | . | .
CC1CCN(CCCNC(=O)c2cc3c(s2)-c2ccccc2OC3)CC1 | . | . | . | .
COc1cccc(C(=O)Nc2ccc3c(cc2=O)[C@@H](NC(C)=O)CCc2cc(OC)c(OC)c(OC)c2-3)c1 | . | . | . | 52.3
Cc1nn(-c2ccccc2)c(C)c1NC(=O)COC(=O)Cc1ccccc1F | . | . | . | 12.1
CCCSc1cc(NCCOC(=O)CCC)c([N+](=O)[O-])c2nonc12 | . | . | . | .
c1ccc2c(c1)CC/C2=N/Nc1nc2ccccc2[nH]1 | . | . | . | 11.7
CCc1cccc(CC)c1NC(=S)NC(C)c1ccccc1 (configuration not stated) | . | . | . | .
Cc1cc(-n2c(SCC(=O)NCCC3=CCCCC3)nc3n[nH]c(C)c3c2=N)ccc1Cl | 29 | . | . | 31
CC1CC(C)CN(C(=O)CSc2nc(Cc3cccs3)nc3ccccc23)C1 (configuration not stated) | . | . | . | 12.0
CS(=O)(=O)c1ncc(Cl)c(C(=O)Nc2ccc3ccccc3c2)n1 | . | 57.0 | . | .
CC(C)(C)c1nnc(NC(=O)CCS(=O)(=O)c2ccccc2)s1 | . | . | . | .
CCC1=[N+](CC(=O)c2ccc(Br)cc2)CCn2c(C)ccc21 | . | . | . | 11.9
COc1ccc(CN(C)C(=O)c2cccc(NC(=O)CC3SC(N4CCCCC4)=NC3=O)c2)c(OC)c1 (configuration not stated) | . | . | . | 10.7
CCn1c(=O)c([N+](=O)[O-])c(Cl)c2ccccc21 | . | 35 | . | .
COc1ccc(C(=O)N/N=C\c2ccc(OC)c(COc3ccccc3Br)c2)c(OC)c1 | . | . | . | 10
CCCCN(C(=O)CSc1nnc(-c2ccccc2)n1C)c1c(N)n(Cc2ccccc2)c(=O)[nH]c1=O | . | . | . | .
CN(C)S(=O)(=O)c1ccc(C(=O)N2CCN=C2SCc2ccccc2)cc1 | . | . | . | 12.6
COc1ccc(-c2cc(C(=O)O)no2)cc1 | . | . | . | 9.8
O=C(CCNc1ccc(F)cc1)c1cc2ccccc2o1 | . | . | . | .
SMILES | MOR-DOR ag | OPRM1-OPRD1 inv | HTR5A inv ag | HTR5A ag ctr
CCOC(=O)c1ccc(N2N=C(C)/C(=C/C=C/c3ccco3)C2=O)cc1 | . | . | . | .
COC(=O)c1sccc1NC(=O)c1ccnn1C | . | . | . | .
CC1(C(=O)NC(=S)NNC(=O)c2ccncc2)CCCCC1 | . | 35.9 | 32.0 | .
Cc1noc(C)c1NC(=O)N(C)C[C@H]1Oc2ccc(NC(=O)Cc3ccccc3)cc2C(=O)N([C@H](C)CO)C[C@@H]1C | . | . | . | .
CC(C)CSc1nc2c(c(=O)[nH]c(=O)n2C)n1CC(O)COc1cccc2ccccc12 (configuration not stated) | . | . | . | 13.1
Cc1cc(C)c(C(=O)CSc2nc(C)cc(C)c2C(N)=O)c(C)c1 | . | . | . | .
Cc1cccc(OCCN2C(=O)c3ccccc3C2=O)c1 | . | . | . | .
COc1ccccc1NS(=O)(=O)c1cccc(C(=O)N/N=C/c2ccc(C)o2)c1 | . | . | . | .
O=C(Cn1cnc([N+](=O)[O-])c1)c1ccc(Cl)cc1 | . | . | . | .
CCn1c(/C=C/c2c[nH]c3ccccc23)nc2ccccc2c1=O | . | . | . | .
Cc1ccc(S(=O)(=O)N/N=C/c2ccccc2F)cc1[N+](=O)[O-] | . | . | . | 12

Source: PubChem
